Source: PubChem BioAssay (NCI)
Several values for one entry are separate records, joined by “and”; a condition that tells them apart may be missing. Equal values may be shown once. This is part of a sample that, as a whole, favours compounds with a hit. Of some 83,000 tested, about 20% had one in any assay.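 Percent growth is the endpoint: 0 to 100 indicates growth inhibition (40 means 60% inhibition), 0 means no net growth, and negative values indicate cell death.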 Activity calls are given as the source filed them.

The compounds below were run on MDA-MB-435 melanoma (assay: NCI-60 one-dose screen, 48 h (100 = growth as untreated, 0 = no growth, -100 = all killed)). Details: 10 µM.
Description: Growth inhibition of the MDA-MB-435 human Melanoma tumor cell line is measured as a screen for anti-cancer activity. Cells are grown in 96 well plates and exposed to the test compound for 48 hours. Compounds are tested at a single concentration, which is 10^-5 M for most compounds. The reported endpoint is percent growth (GI% or GIPRCNT), where numbers from 0 - 100% represent growth inhibition, and numbers from -100% - 0 represent cell death. For example, a value of 40 represents 60% growth inhibition. A value of 0 means no net growth occurred over the course of the experiment. A value of -40 indicates 40% of cells at the beginning of the experiment died by the end of the experiment. A value of -100 means all cells are dead at the end of the experiment.
NCI-60 Human Tumor Cell Lines Screen was performed using the standard one-dose NCI protocol, which is described in more detail at https://dtp.cancer.gov/discovery_development/nci-60/default.htm.
Compounds with GIPRCNT values below 10 were considered active. Activity score was based on GIPRCNT using the following formula: […]
Score is 0 for GIPRCNT values of 100 or above, 50 for GIPRCNT values of 0, and 100 for GIPRCNT values of -100.
For O=C(Nc1cccc(Br)c1)Oc1cccc2cccnc12, the growth was 98.2% (inactive).
O=C(Nc1c(Cl)cccc1Cl)Oc1cccc2cccnc12 was tested, and the growth was 53.6% (inactive).

Same assay, conditions: 10 µM unless noted
In the case of CC1OC(OC2C(OC3CCC4(C)C(CCC5(C)C4CC=C4C6CC(C)(C)CCC6(CO)C(O)CC45C)C3(C)C)OC(C(=O)O)C(OC3OC(COC4OC(CO)C(O)C(O)C4O)C(O)C(O)C3O)C2O)C(O)C(O)C1O (stereo not given), the growth is reported as -85.3% (active).
For CCCCCC(CCCCC)C(=O)O, the growth was 123% (inactive).
In the case of O=C1c2ccccc2C(=O)N1c1ccccc1, the growth is reported as 98.7% (inactive).
With CCC(c1cccc(O)c1)C(CC)c1cccc(O)c1 (stereo not given) the growth was -15.9% (active).
NC(=O)/C=C/C(=O)c1c(Cl)cccc1Cl was tested, and the growth was -68% (active).
In the case of Cc1ccc(N=C=C(c2ccccc2)c2ccccc2)cc1, the growth is reported as 79.9% (inactive).
In the case of Cc1ccnc(NC(c2ccccc2)c2ccc3cccnc3c2O)c1 (stereo not given), the growth is reported as 30.5% (inactive).
For CN(C)CCOc1ccc2c(c1)C(=O)/C(=C\c1ncc([N+](=O)[O-])n1C)C2, the growth was -73.6% (active).
Cc1cc(C(C)(CC(C)C)c2ccc(O)c(C)c2)ccc1O was tested, and the growth was 94.1% (inactive).
C=C(Cl)C(=NC(C)(C)C)Nc1ccccc1C was tested, and the growth was 32.2% (inactive).
For Cc1ccc2nc(-[n+]3cc4ccccc4cc3C)ccc2c1, the growth was 27.8% (inactive).
CCN1/C(=C\c2cc[n+](CC)c3ccccc23)C=Cc2ccccc21 was tested, and the growth was -30.7% (active).
CCOC(=O)/C(=C\c1ccc(-c2ccccc2)cc1)C(C)=O was tested, and the growth was 98.9% (inactive).
CNC(=O)N/N=C/c1ccc([N+](=O)[O-])o1 was tested, and the growth was 121% (inactive).
N#CC1C(=O)SC2c3ccccc3C(=O)c3ccccc3C12 (stereo not given) was tested, and the growth was 107% (inactive).
With C1=C(c2ccccc2)C(c2ccc(OCCN3CCCCC3)cc2)Oc2ccccc21 (stereo not given) the growth was 18.7% (inactive).
O=C(Nc1ccccc1)Oc1c(Cl)c(Cl)c(Cl)c(Cl)c1Cl was tested, and the growth was 109% (inactive) and 98.8% (inactive).
Cc1cc(N)c2ccccc2[n+]1CCCCCCCCCC[n+]1c(C)cc(N)c2ccccc21 was tested, and the growth was -77.2% (active) and 6.1% (active).
N[C@H](C(=O)O)[C@@H]1CC(Cl)=NO1 was tested, and the growth was 29.6% [20 µM] (inactive).
For COC(=O)c1nc(=S)[nH]c(C(=O)OC)c1C(=O)c1ccc2ccccc2c1, the growth was 104% (inactive).
CCCCCCCCCCCCCCCCCCOP(=O)([O-])OC1CC[N+](C)(C)CC1 was tested, and the growth was 15.8% (inactive) and -67.3% (active).
For CN(C)c1ccc(/C=N/N=C(\C#N)[S][Sn]([Cl])([c]2ccccc2)[c]2ccccc2)cc1, the growth was 15.6% (inactive).
For COC(=O)c1nc(=S)[nH]c(C(=O)OC)c1C(=O)c1ccccn1, the growth was 33.3% (inactive).
In the case of S=C(NCCNC(=S)[S][Sn]([c]1ccccc1)([c]1ccccc1)[c]1ccccc1)[S][Sn]([c]1ccccc1)([c]1ccccc1)[c]1ccccc1, the growth is reported as -88% (active).
With COc1ccc(N=N/N=c2\sc3cc(OC)ccc3n2C)cc1 the growth was 104% (inactive).
O=C(/C=C/c1cccc(Cl)c1)c1ccccc1 was tested, and the growth was 88.1% (inactive) and 59.8% (inactive).
With CC1=CC(O)C2CC1C2(C)C (stereo not given) the growth was 103% (inactive) and 97.3% (inactive).
In the case of S=C(N/N=C/c1ccccn1)Nc1ccccn1, the growth is reported as 47.4% (inactive).
In the case of CC(C)(C)CC(C)(C)c1ccc(OCCSC(=N)N)cc1, the growth is reported as 20.2% (inactive).
COc1cc(/C=C/C(C)=O)ccc1O was tested, and the growth was 101% (inactive) and 106% (inactive).
CCCCCCC(C)c1ccccc1O (stereo not given) (tested in a mixture with another compound) was tested, and the growth was 98.7% (inactive).
With O=C(Nc1ccc(F)cc1)ON=C1CCCCC1 the growth was 98.1% [100 µM] (inactive).
For CN(C)c1ccc(C(=C2C=CC(=[N+](C)C)C=C2)c2ccc(N(C)C)cc2)cc1 (tested in a mixture with another compound), the growth was -57.7% (active).
For CC1(C)CC([P+](c2ccccc2)(c2ccccc2)c2ccccc2)=NN1, the growth was 28.2% (inactive).
In the case of O[C@H]1[C@H]2c3cc4c(cc3CN3CCC(=C[C@@H]1O)[C@H]23)OCO4, the growth is reported as 32.5% (inactive).
For CCOC(=O)/C=C/c1ccc([N+](=O)[O-])o1, the growth was 44% (inactive).

Same assay, conditions: 100 µM
O=C(Nc1cccc(Br)c1)Oc1cccc2cccnc12 was tested, and the growth was 43.1% (inactive).
In the case of O=C(Nc1c(Cl)cccc1Cl)Oc1cccc2cccnc12, the growth is reported as 23.8% (inactive).
